SKKanGAS inh: S. pyogenes SKKanGAS growth inhibitors in kanamycin, primary screen, streptokinase expression inhibitor project, SKKanGAS strain, BacTiter-Glo luminescence; 6 h; inhibition, % at 7.5 µM; actives 1.3% (n = 300,000);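 active = mean replicate score, as percent of positive control median, at least 50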;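 also: strain carries kanamycin resistance gene driven by streptokinase promoter and grows in 40 µg/ml kanamycin; loss of luminescence reflects streptokinase promoter inhibition or plain growth inhibition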
TIM10 inh: growth inhibitors of isogenic TIM10 control yeast, primary screen, counter-screen for tim10-1 yeast inhibitor project, luminescence, uHTS. actives 1.4% (n = 330,000). AID 463195, 2010. inhibition, % at 10 µM. S. cerevisiae TIM10 strain growth, BacTiter-Glo luminescence, 24 h;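 active = inhibition of 40% or more at the single tested concentration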;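 also: wild-type TIM10 isogenic control strain grown at permissive 25 °C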
PfHsp90 set2: growth inhibition of PfHsp90-expressing yeast, primary screen, antimalarial PfHsp90 inhibitor project, S. cerevisiae, BacTiter-Glo luminescence, single point, set 2; BacTiter-Glo ATP, 48 h; yeast lacking PDR1 and PDR3 efflux regulators; inhibition, % at 9.4 µM; actives 0.32% (n = 310,000);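 active = every replicate shows inhibition above about 80%, whatever the replicate mean, limit read from the data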
NALP3 yeast inh: NALP3 inflammasome inhibitors in reconstituted yeast, primary screen, luminescence, uHTS; Yeast reconstituted NLRP3/ASC/caspase-1, beta-gal luminescence, 24 h; inhibition, % at 10 µM; actives 0.39% (n = 330,000); AID 2825, 2010;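 active = inhibition of 50% or more; inactive = inhibition below 50%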
tim23-1 inh: growth inhibitors of tim23-1 mutant yeast, primary screen, luminescence, uHTS. S. cerevisiae tim23-1 growth, BacTiter-Glo luminescence, 24 h. inhibition, % at 20 µM. actives 1.3% (n = 330,000). AID 463212, 2010;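 active = growth inhibition of the mutant yeast at or above 50%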;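 also: temperature-sensitive mutant grown at 25 °C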
tim10-1 inh: growth inhibitors of tim10-1 mutant yeast, primary screen, luminescence, uHTS; S. cerevisiae tim10-1 ts strain growth, BacTiter-Glo, 24 h; inhibition, % at 20 µM; actives 2.2% (n = 330,000); AID 463190, 2010;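 active = inhibition of at least 40%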;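 also: mutant grown at 25 °C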
tim10-1 conf: growth inhibitors of tim10-1 mutant yeast, confirmation, single concentration, luminescence, S. cerevisiae; actives 56% (n = 7,400); AID 463213, 2010; S. cerevisiae tim10-1 ts strain growth, BacTiter-Glo, 24 h; inhibition, % at 20 µM; shares compounds with tim10-1 inh;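 active = inhibition of yeast growth at or above a set limit in either of two repeat tests at 20 µM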;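 also: tim10-1 mutant grown at permissive 25 °C to find synthetic lethal compounds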
Of the large screens only hits and unclear results are named; the others gave an inactive call (follow-up assays come after a bar, where shown). Sampled rows, rich in hits. Any-hit rate of the full collection: about 4.6%.

Cc1ccc(S(=O)(=O)NCC(=O)OCC(=O)Nc2ccc3c(c2)OCCO3)cc1	none (no result: SKKanGAS inh)
COc1cccc(NC(=O)CSc2c3c(nc4ccccc24)CCCC3)c1	tim10-1 inh 42.6 | tim10-1 conf inactive
CCCc1cc(C(=O)Cc2ccc(C(=O)OCC)o2)c(O)cc1O	tim10-1 inh 45.1 | tim10-1 conf inactive
Cc1ccc(C2=NN(C(=O)C3CCCO3)C(c3ccco3)C2)cc1 (stereo not drawn)	tim10-1 inh 41 | tim10-1 conf inactive
Cc1c(NC(=O)COC(=O)CSc2ccc(C(N)=O)cc2[N+](=O)[O-])c(=O)n(-c2ccccc2)n1C	none
CC1=CC(C)(C)Nc2ccc(OC(=O)CCN3C(=O)c4ccccc4C3=O)cc21	tim10-1 inh 40.4 | tim10-1 conf 32.0
FC(F)(F)c1ccc(/C=N/NC(=S)NC2CCCCC2)cc1	none
Cc1ccc(/C=c2/sc3nnc(-c4ccccc4Cl)n3c2=O)o1	tim10-1 inh 45.1 | tim10-1 conf 38.0
Cc1cc(C)n(S(=O)(=O)c2cc(C(=O)O)c(Cl)cc2Cl)n1	none
CCc1ccc(NC(=O)CSc2nnc(CNC(=O)c3ccco3)o2)cc1	none
Cc1ccc(NC(=O)C2CCN(S(=O)(=O)c3ccc(C(C)(C)C)cc3)CC2)cc1S(=O)(=O)N1CCOCC1	none (no result: SKKanGAS inh, TIM10 inh, NALP3 yeast inh, tim23-1 inh, tim10-1 inh)
CC(C)c1ccc(OCCCN2CCCC2)cc1	none
COc1ccc(C(=O)c2ccc(OC)cc2O)c(O)c1	tim10-1 inh 41 | tim10-1 conf 36
CCC(=O)c1ccc(OCC(=O)OCC(=O)N2c3ccccc3CC2C)cc1 (stereo not drawn)	tim10-1 inh 41 | tim10-1 conf 35
CCOC(=O)c1c(N2C(=O)C3CC(C)=C(C)CC3C2=O)sc(C)c1C (stereo not drawn)	tim10-1 inh 40 | tim10-1 conf inactive
C[C@H](CO)N1C[C@H](C)[C@@H](CN(C)Cc2ccc3c(c2)OCO3)Oc2c(NS(=O)(=O)c3cn(C)cn3)cccc2C1=O	none (no result: SKKanGAS inh)
CC(=O)Nc1ccc(Nc2nc(-c3ccccc3)nc3ccccc23)cc1	tim10-1 inh 48.4 | tim10-1 conf 34.5
COc1cc(C2Nc3cccc4cccc(c34)N2)ccc1OC(C)=O	tim10-1 inh 41.3 | tim10-1 conf 38.7
COCC1CCN(C(=O)c2cc(COc3ccc4c(c3)CCCC4)on2)C1 (stereo not drawn)	tim10-1 inh 40 | tim10-1 conf inactive
O=C(Nc1cccc(Oc2ccc3c(c2)C(=O)NC3=O)c1)c1cccs1	none
C[C@]12c3[nH]c4cc(-c5ccco5)ccc4c3CCN1C(=O)[C@@H](CC(=O)NCCCn1ccnc1)C[C@@H]2C(=O)N1CCOCC1	none (no result: SKKanGAS inh, NALP3 yeast inh)
Cc1ccc(Oc2cc(C)nc(-c3ccccc3O)n2)cc1	none
COc1cc(C(=O)NC(=S)Nc2ccc(Cl)cn2)cc(OC)c1OC	tim10-1 inh 41.7 | tim10-1 conf inactive
Cc1ccc(C(=O)CCC(=O)Nc2ccccc2C)c(C)c1	none
Cc1ccc(S(=O)(=O)N(C)C)cc1NC(=O)C1CCCCC1	none
COc1ccc(OC)c(-c2cc(C(=O)N3CCc4ccccc4C3)no2)c1	tim10-1 inh 41.0 (no result: PfHsp90 set2) | tim10-1 conf inactive
COc1ccc(OCc2nnnn2-c2ccccc2)cc1	none
O=C(Nc1cc(S(=O)(=O)Nc2ccc(Cl)cc2)ccc1O)c1ccc(S(=O)(=O)N2CCCCCC2)cc1	none
Cc1ccc(C)c(NC(=S)NCCSc2ccc(Cl)cc2)c1	none
CCOC(=O)N1CCN(c2ccccc2OC)CC1	none
c1ccc(-c2cc(-c3nc4ccccc4[nH]3)c3ccccc3n2)cc1	tim10-1 inh 50.6 | tim10-1 conf 38.4
O=C(/C=C/c1ccccc1)CC(O)(c1ccccc1)C(F)(F)F (stereo not drawn)	tim10-1 inh 45 | tim10-1 conf 39
Cc1ccc(C)c(N2CCN(C(=O)c3ccc4c(c3)c(C)c(C)n4C)CC2)c1	tim10-1 inh 43.4 | tim10-1 conf inactive
S=c1[nH]nc(COc2ccccc2)n1/N=C/c1cccc(Br)c1	tim10-1 inh 44.9 | tim10-1 conf inactive
CCOC(=O)C1NN=C(C(=O)c2ccccc2)C1c1ccccc1 (stereo not drawn)	none
Cc1cccc(NC(=O)c2ccc3c(c2)OCCO3)c1	none
Cc1ccc2nc(SCC(=O)Nc3cc(C(C)(C)C)nn3-c3ccccc3)[nH]c2c1	tim10-1 inh 44.3 | tim10-1 conf inactive
CC(C)NC(=O)NC(=O)COc1ccc(Br)cc1Br	tim10-1 inh 45 | tim10-1 conf inactive
CCCc1[nH][nH]c(=O)c1C(c1cccc(Cl)c1)C(C#N)C#N (stereo not drawn)	none
N/C(=N\OC(=O)CCCOc1ccc(Cl)cc1Cl)c1ccccn1	tim10-1 inh 59 | tim10-1 conf 39
CCOCCCNC(=O)CSc1nnc(-c2ccc(S(=O)(=O)N3CCCC3)cc2)n1C	none
CC(C)c1ccc(NC(=O)CCCN2C(=O)NC(C)(C)C2=O)cc1	tim10-1 inh 57 (no result: SKKanGAS inh) | tim10-1 conf inactive
CCN1CCSc2ccc(C(=O)NCc3cccc(Br)c3)cc21	tim10-1 inh 41 | tim10-1 conf 35
CC(=O)Nn1cnc2c(c1=O)C1(CCCC1)Cc1ccccc1-2	none (no result: SKKanGAS inh)
CCn1c(-c2cc(-c3ccc(C)c(C)c3)nc3ccccc23)n[nH]c1=S	tim10-1 inh 47.1 (no result: PfHsp90 set2) | tim10-1 conf 33.5
C[N+]1=C(/C=C/Nc2ccccc2Cl)C(C)(C)c2ccccc21	none
C[C@H](NC(=O)c1ccc(Cl)cc1)C(=O)OCn1nnc2ccccc2c1=O	none (no result: SKKanGAS inh, PfHsp90 set2)
CN(CC(=O)O/N=C(\N)c1ccccn1)S(=O)(=O)c1cc(Cl)ccc1Cl	tim10-1 inh 43 | tim10-1 conf 41
COc1ccc(N(CC(=O)NCCc2ccc(OC)c(OC)c2)S(=O)(=O)c2ccc(OC)c(OC)c2)cc1	none
COc1ccc(OC)c(NC(=O)C2CC(=O)N(c3ccc(Br)cc3)C2)c1 (stereo not drawn)	tim10-1 inh 43 | tim10-1 conf inactive
Cc1ccc2nc(-c3ccsc3)c(NC3CCCC3)n2c1	none
CC(=O)Oc1ccc(/C=N/NS(=O)(=O)c2ccccc2)cc1	SKKanGAS inh inconclusive, tim10-1 inh 44 | tim10-1 conf 44
CCOC(=O)C1CCN(S(=O)(=O)c2cc(Br)cc3c2N(C(=O)C2CC2)CC3)CC1	none
CCOC(=O)c1sc(=NC(=O)c2ccccc2Br)n(C)c1C	none
